In the supplement of paper PMC12494721 one finds growth data, which are given here for 39 compounds.

Structures can show the parent of a compound that is named as a salt.

The subject of this experiment is Ruminococcus gnavus DSM 108212. Nature of the experiment: growth (OD595) fold change vs plate DMSO controls (fold change (ratio)); higher = more growth. The conditions noted are these: incubation time: 27 h, anaerobic, 37 °C. In outline:
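Shaken 96-well cultures in mGAM, grown anaerobically for 27 h at 37 °C, were read at 595 nm. OD came from blank-subtracted readings, corrected for background with 20 µM compound solutions in water and scaled by a calibration factor of 5. Growth is the fold change versus the plate's median DMSO control. Values average 2 biological replicates, and any fold change above 1.5 is NA.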
In the case of `CN[C@H](CC(C)C)C(=O)N[C@H]1C(=O)N[C@@H](CC(N)=O)C(=O)N[C@H]2C(=O)N[C@H]3C(=O)N[C@H](C(=O)N[C@H](C(=O)O)c4cc(O)cc(O)c4-c4cc3ccc4O)[C@H](O)c3ccc(c(Cl)c3)Oc3cc2cc(c3O[C@@H]2O[C@H](CO)[C@@H](O)[C@H](O)[C@H]2O[C@H]2C[C@](C)(N)[C@H](O)[C@H](C)O2)Oc2ccc(cc2Cl)[C@H]1O` [Vancomycin hydrochloride] (20 µM), the growth was determined as 0.17.
The value for `OC[C@H]1OC(O)[C@H](O)[C@H](O)[C@@H]1O` (stereo partly drawn) [D-allose] (50 µM) was 1.07.
The value for `COC1=CC(=O)C[C@@H](C)[C@]12Oc1c(Cl)c(OC)cc(OC)c1C2=O` [Griseofulvin] (20 µM) was 0.915.
The value for `CN1CCN(CCCN2c3ccccc3Sc3ccc(C(F)(F)F)cc32)CC1` [Trifluoperazine dihydrochloride] (20 µM) was 0.968.
For `CCCN(CCC)S(=O)(=O)c1ccc(C(=O)O)cc1` [Probenecid] (20 µM), the growth came to 1.09.
For `C#C[C@]1(O)CC[C@H]2[C@@H]3CCC4=CC(=O)CC[C@@H]4[C@H]3CC[C@@]21C` [Norethindrone] (20 µM), the growth amounted to 1.22.
The value for `NC(=O)c1ncn([C@@H]2O[C@H](CO)[C@@H](O)[C@H]2O)n1` [Ribavirin] (20 µM) was 0.942.
In the case of `Cc1c(O)cccc1C(=O)N[C@@H](CSc1ccccc1)[C@H](O)CN1C[C@H]2CCCC[C@H]2C[C@H]1C(=O)NC(C)(C)C` [Nelfinavir mesylate] (20 µM), the growth is 0.967.
The figure for `CC1(C)S[C@@H]2[C@H](NC(=O)Cc3ccccc3)C(=O)N2[C@H]1C(=O)O` [Benzylpenicillin sodium] (20 µM) is 0; for `COC(=O)Nc1nc2cc([S+]([O-])c3ccccc3)ccc2[nH]1` (centres undefined) [Oxfendazole] (20 µM) it is 0.99; for `CCCc1nc(C)c2c(=O)nc(-c3cc(S(=O)(=O)N4CCN(CC)CC4)ccc3OCC)[nH]n12` [Vardenafil] (20 µM) it is 1.27.
As to `NS(=O)(=O)c1cc(C(=O)O)cc(N2CCCC2)c1Oc1ccccc1` [Piretanide] (20 µM), the growth came out at 0.955.
The value for `C[C@H]1C[C@@H]2[C@H]([C@@H](O)C[C@@]3(C)[C@H]2CC[C@]3(O)C(=O)CO)[C@@]2(C)C=CC(=O)C=C12` [Methylprednisolone, 6-alpha] (20 µM) was 0.836; that for `Oc1ccc2ccccc2c1N=Nc1ccccc1` [Sudan I (1-phenylazo-2-hydroxynaphthalene)] (20 µM) was 1.12; that for `CC(=O)OCC(=O)[C@@]1(O)CC[C@H]2[C@@H]3CCC4=CC(=O)CC[C@]4(C)[C@H]3[C@@H](O)C[C@@]21C` [Cortisol acetate] (20 µM) was 1.
Consider `CCN(CC)CCNc1ccc(CO)c2sc3ccccc3c(=O)c12` [Hycanthone] (20 µM), for which the growth came to 0.939.
The figure for `CC(=O)NC[C@H]1CN(c2ccc(N3CCOCC3)c(F)c2)C(=O)O1` [Linezolid] (20 µM) is 0.196; for `NNC(=O)c1ccncc1` [Isoniazid] (20 µM) it is 0.727.
With `O=C(NCCO[N+](=O)[O-])c1cccnc1` [Nicorandil] (20 µM), the growth was 1.35.
The figure for `CC(=O)[C@H]1CC[C@H]2[C@@H]3CC=C4C[C@@H](O)CC[C@]4(C)[C@H]3CC[C@]12C` [Pregnenolone] (20 µM) is 0.993.
On to `OC[C@@H](O)[C@@H](O)[C@H](O)[C@H](O)CO` [Mannitol] (50 µM), for which the growth came to 0.983.
The figure for `CC[C@@]1(O)C(=O)OCc2c1cc1n(c2=O)Cc2cc3c(CN(C)C)c(O)ccc3nc2-1` [Topotecan] (20 µM) is 0.99; for `CCCCc1ncc(/C=C(\Cc2cccs2)C(=O)O)n1Cc1ccc(C(=O)O)cc1` [Eprosartan mesylate] (20 µM) it is 0.916; for `CCN(CC)CC(=O)Nc1c(C)cccc1C` [Lidocaine hydrochloride] (20 µM) it is 0.66.
The value for `CC(C)c1nc(CN(C)C(=O)N[C@H](C(=O)N[C@@H](Cc2ccccc2)C[C@H](O)[C@H](Cc2ccccc2)NC(=O)OCc2cncs2)C(C)C)cs1` [Ritonavir] (20 µM) was 0.983.
The value for `O=C(OCCOCCO)c1ccccc1Nc1cccc(C(F)(F)F)c1` [Etofenamate] (20 µM) was 1.2; that for `CCCCOc1ccc(CC(=O)NO)cc1` [Bufexamac] (20 µM) was 1.04; that for `Cc1scc2c1N(C(=O)CN1CCN(C)CC1)c1ccccc1NC2=O` [Telenzepine dihydrochloride] (20 µM) was 1.01.
Take `OC[C@H]1O[C@H](O[C@H]2O[C@H](CO)[C@@H](O)[C@H](O)[C@H]2O)[C@H](O)[C@@H](O)[C@@H]1O` [Trehalose] (50 µM): the growth was determined as 1.06.
The value for `NCCCC(O)(P(=O)(O)O)P(=O)(O)O` [Alendronate sodium] (20 µM) was 1.03; that for `CC(=O)Nc1ccc(CC(=O)O)cc1` [Actarit] (20 µM) was 1.11; that for `CCCCc1cc2ccccc2c(OCCN(C)C)n1` [Dimethisoquin hydrochloride] (20 µM) was 0.962.
For the compound `CC[C@H]1OC(=O)C[C@@H](O)[C@H](C)[C@@H](O[C@@H]2O[C@H](C)[C@@H](O[C@H]3C[C@@](C)(O)[C@@H](O)[C@H](C)O3)[C@H](N(C)C)[C@H]2O)[C@@H](CC=O)C[C@@H](C)C(=O)/C=C/C(C)=C/[C@@H]1CO[C@@H]1O[C@H](C)[C@@H](O)[C@@H](OC)[C@H]1OC` [Tylosin] (20 µM), the growth turned out to be 0.0976.
The value for `CN(C)CCC=C1c2ccccc2C=Cc2ccccc21` [Cyclobenzaprine hydrochloride] (20 µM) was 0.869; that for `CC(=C(CCO)SSCC1CCCO1)N(C=O)Cc1cnc(C)nc1N` (stereo in doubt) [Fursultiamine hydrochloride] (20 µM) was 0.992.
The figure for `CCOC(=O)O[C@]1(C(=O)OCCl)CC[C@H]2[C@@H]3CCC4=CC(=O)C=C[C@]4(C)[C@H]3[C@@H](O)C[C@@]21C` [Loteprednol etabonate] (20 µM) is 1.08; for `N[C@@H](CSCCCO)C(=O)O` [Fudosteine] (20 µM) it is 1.14.
Turning to `CC1=C(C)C(=O)C(C(CCCCCC(=O)O)c2ccccc2)=C(C)C1=O` (centres undefined) [Seratrodast] (20 µM), the growth worked out at 0.979.
The figure for `C[C@]12C=CC(=O)C=C1CC[C@@H]1[C@@H]2C(=O)C[C@@]2(C)[C@H]1CC[C@]2(O)C(=O)CO` [Prednisone] (20 µM) is 1.1.
